Read-out in assay [1]: NAD(P)H dehydrogenase [quinone] 1 (NQO1), NQO1 (gene 1728)
The experiment in a line: LTEA_HepaRG_NQO1: Life Technologies and Expression Analysis (LTEA) Assay for NAD(P)H dehydrogenase [quinone] 1 (NQO1) using HepaRG (AID 2283526). To be noted: mRNA level, 48 h; actives raise or lower the signal. The method, boiled down: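 Differentiated HepaRG cells, plated 48 h and then switched to serum-free induction medium, were exposed in duplicate for 48 h to 8-point half-log concentrations up to 100 uM in 0.5% DMSO. mRNA measured by qRT-PCR, normalized to ACTB, GAPDH, POLR2A; bidirectional fit versus DMSO.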

Read-out in assay [2]: Nuclear factor erythroid 2-related factor 2 (Homo sapiens) (UniProt Q16236)
The experiment in a line: LTEA_HepaRG_NFE2L2: Life Technologies and Expression Analysis (LTEA) Assay for Nuclear factor erythroid 2-related factor 2 (NFE2L2) Transcription Factor using HepaRG (AID 2283527).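 Further: TaqMan qRT-PCR transcript level normalised to ACTB GAPDH and POLR2A housekeeping genes.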 The note with it: mRNA level, 48 h; actives raise or lower the signal. The method, boiled down:
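Transcript level of NFE2L2 is the read-out, measured by microfluidic TaqMan qRT-PCR and normalized to three housekeeping genes. Human HepaRG cultures received test chemical for 48 h at up to 100 uM in half-log steps. Gain or loss of signal is fitted relative to 0.5% DMSO.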

Read-out in assay [3]: succinate dehydrogenase complex iron sulfur subunit B (SDHB), SDHB (gene 6390)
The experiment in a line: LTEA_HepaRG_SDHB: Life Technologies and Expression Analysis (LTEA) Assay for succinate dehydrogenase complex iron sulfur subunit B (SDHB) using HepaRG (AID 2283528). The note with it: mRNA level, 48 h; actives raise or lower the signal. The method, boiled down:
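HepaRG, 48 h exposure, 8-pt half-log series from 100 uM in 0.5% DMSO, duplicates. Readout: SDHB mRNA by Fluidigm qRT-PCR vs housekeeping genes; bidirectional fit relative to DMSO.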

Read-out in assay [4]: Signal transducer and activator of transcription 3 (Homo sapiens) (UniProt P40763)
The experiment in a line: LTEA_HepaRG_STAT3: Life Technologies and Expression Analysis (LTEA) Assay for Signal transducer and activator of transcription (STAT3) using HepaRG (AID 2283529). The note with it: mRNA level, 48 h; actives raise or lower the signal. The method, boiled down:
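Read-out is STAT3 mRNA level by qRT-PCR, normalized to three housekeeping genes, in human HepaRG liver cells treated for 48 h. Concentrations ran from 100 uM downward in half-log steps; curves were fitted for gain or loss relative to 0.5% DMSO.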

Read-out in assay [5]: solute carrier (SLCO1B1), SLCO1B1 (gene 10599)
Description: LTEA_HepaRG_SLCO1B1: Life Technologies and Expression Analysis (LTEA) Assay for solute carrier (SLCO1B1) using HepaRG (AID 2283530). To be noted: mRNA level, 48 h; actives raise or lower the signal. In outline: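 Human HepaRG cultures treated for 48 h with an eight-concentration half-log series topping at 100 uM; SLCO1B1 measured by qRT-PCR and fitted bidirectionally relative to DMSO.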

Read-out in assay [6]: sulfotransferase 2A1 (SULT2A1), SULT2A1 (gene 6822)
The experiment in a line: LTEA_HepaRG_SULT2A1: Life Technologies and Expression Analysis (LTEA) Assay for sulfotransferase 2A1 (SULT2A1) using HepaRG (AID 2283531). The note with it: mRNA level, 48 h; actives raise or lower the signal. The method, boiled down: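 Gene-expression endpoint in a human liver cell line: SULT2A1 mRNA change after 48 h chemical treatment, curves fitted in both directions relative to 0.5% DMSO vehicle. Concentrations spanned eight half-log steps from 100 uM.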

Read-out in assay [7]: Transforming Growth Factor (TGFA), TGFA (gene 7039)
The experiment in a line: LTEA_HepaRG_TGFA: Life Technologies and Expression Analysis (LTEA) Assay for Transforming Growth Factor (TGFA) using HepaRG (AID 2283532). The note with it: mRNA level, 48 h; actives raise or lower the signal. The method, boiled down: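 HepaRG (human liver line), 48 h exposure, 8 conc. half-log down from 100 uM, 0.5% DMSO vehicle, duplicates; serum-free induction medium. TGFA mRNA by TaqMan qRT-PCR, ACTB/GAPDH/POLR2A normalization; gain/loss fit vs DMSO.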

Read-out in assay [8]: Transforming Growth Factor (TGFB1), TGFB1 (gene 7040)
Description: LTEA_HepaRG_TGFB1: Life Technologies and Expression Analysis (LTEA) Assay for Transforming Growth Factor (TGFB1) Transporter using HepaRG (AID 2283533). To be noted: mRNA level, 48 h; actives raise or lower the signal. In outline: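 Eight-point concentration-response (max 100 uM, half-log) in HepaRG under serum-free induction conditions, 48 h. TGFB1 mRNA by qRT-PCR, housekeeping-normalized.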

Read-out in a further assay: TIMP1, TIMP1 (gene 7076)
The experiment in a line: LTEA_HepaRG_TIMP1: Life Technologies and Expression Analysis (LTEA) Assay for TIMP1 using HepaRG (AID 2283534).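 Further: TaqMan qRT-PCR signal normalized to ACTB GAPDH and POLR2A housekeeping genes.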 The note with it: mRNA level, 48 h; actives raise or lower the signal. The method, boiled down: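 TIMP1 induction or repression in HepaRG cells after 48 h chemical exposure (eight concentrations, highest 100 uM), assessed by normalized qRT-PCR with bidirectional fitting to DMSO controls.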

Read-out in assay [9]: Tumor necrosis factor receptor 1 (TNFRSF1A), TNFRSF1A (gene 7132)
Description: LTEA_HepaRG_TNFRSF1A: Life Technologies and Expression Analysis (LTEA) Assay for Tumor necrosis factor receptor 1 (TNFRSF1A) using HepaRG (AID 2283535). To be noted: mRNA level, 48 h; actives raise or lower the signal. The method, boiled down:
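Assay uses 48 h chemical treatment of differentiated HepaRG monolayers, tested in duplicate at eight concentrations from 100 uM downward in 0.5% DMSO. mRNA is normalized to ACTB, GAPDH and POLR2A, with induction or suppression fitted relative to vehicle.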

Read-out in assay [10]: Thyroid Hormone Responsive (THRSP), THRSP (gene 7069)
The experiment in a line: LTEA_HepaRG_THRSP: Life Technologies and Expression Analysis (LTEA) Assay for Thyroid Hormone Responsive (THRSP) using HepaRG (AID 2283536). The note with it: mRNA level, 48 h; actives raise or lower the signal. The method, boiled down: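 mRNA induction or loss relative to 0.5% DMSO vehicle was fitted bidirectionally across an eight-point curve whose highest exposure was 100 uM. Human HepaRG liver cells received chemicals in duplicate over 48 h before RNA extraction.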

Read-out in assay [11]: UDP glucuronosyltransferase (UGT1A1), UGT1A1 (gene 54658)
The experiment in a line: LTEA_HepaRG_UGT1A1: Life Technologies and Expression Analysis (LTEA) Assay for UDP glucuronosyltransferase (UGT1A1) using HepaRG (AID 2283538). To be noted: mRNA level, 48 h; actives raise or lower the signal. In outline:
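Differentiated human HepaRG cells in serum-free induction medium were exposed in duplicate for 48 h to eight half-log concentrations up to 100 uM in 0.5% DMSO. UGT1A1 mRNA was quantified by TaqMan qRT-PCR, normalized to ACTB, GAPDH and POLR2A, and fitted bidirectionally against DMSO.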

Read-out in assay [12]: UDP glucuronosyltransferase (UGT1A6), UGT1A6 (gene 54578)
Description: LTEA_HepaRG_UGT1A6: Life Technologies and Expression Analysis (LTEA) Assay for UDP glucuronosyltransferase (UGT1A6) using HepaRG (AID 2283539). To be noted: mRNA level, 48 h; actives raise or lower the signal. In outline: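 Measures mRNA change in HepaRG hepatic cells exposed 48 h to chemicals (eight-point, maximum 100 uM, 0.5% DMSO vehicle) in serum-free induction medium. Expression normalized to endogenous controls; DMSO served as negative control and baseline.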

Read-out in assay [13]: X-box binding protein 1 (XBP1), XBP1 (gene 7494)
The experiment in a line: LTEA_HepaRG_XBP1: Life Technologies and Expression Analysis (LTEA) Assay for X-box binding protein 1 (XBP1) using HepaRG (AID 2283540). The note with it: mRNA level, 48 h; actives raise or lower the signal. The method, boiled down: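 Eight concentrations (half-log, highest 100 uM, 0.5% DMSO) tested in duplicate on HepaRG cells over 48 h in serum-free induction medium; qRT-PCR of XBP1 normalised to ACTB, GAPDH, POLR2A.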

Assay [14] in a line: LTEA_HepaRG_LDH_cytotoxicity: Cytotoxicity Assessment in the Life Technologies and Expression Analysis (LTEA) Assay (AID 2283563; active means hit-call score of the fitted dose curve at least 0.9, where 1 is the maximum;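 on AC50: LDH activity released into spent culture medium as a marker of cell death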). The method, boiled down: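 Spent-medium LDH after 48 h chemical exposure of HepaRG cells in serum-free induction medium; eight concentrations, half-log dilutions from 100 uM, duplicate wells, fitted upward relative to 0.5% DMSO.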
Assay [15] can be described thus: ATG_XTT_Cytotoxicity: Cytotoxicity Assessment in the Attagene TRANS-FACTORIAL HepG2 Assay (AID 2283584; active means hit-call score of the fitted dose curve at least 0.9, where 1 is the maximum;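 on AC50: XTT signal for cell number as viability in transfected HepG2 cells; cells exposed to compound for 24 h before reading; active means loss of viability signal versus DMSO baseline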). In outline:
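24 h chemical exposure of reporter-transfected HepG2; XTT signal loss vs DMSO indicates cytotoxicity.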

Assay [16] in a line: TOX21_p53_BLA_p2_viability: Viability Assessment in the Tox21 HCT-116 p53 Agonism Beta-lactamase Assay, Phase 2 (AID 2283591; active means hit-call score of the fitted dose curve at least 0.9, where 1 is the maximum;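 further: compound exposure lasted 16 h at 37 °C; actives lower the ATP signal meaning cytotoxicity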). The method, boiled down:
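Cytotoxicity readout: CellTiter-Glo ATP luminescence, 30 min at room temperature, after the beta-lactamase read. Cells were HCT116 exposed 16 h at 37C to compounds pin-transferred at 217-fold dilution from DMSO stocks.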

The target of assay [17] is Cellular tumor antigen p53 (Homo sapiens) (UniProt P04637). Description: TOX21_p53_BLA_p2_ratio: Tox21 HCT-116 p53 Agonism Beta-lactamase Assay, Ratio, Phase 2 (AID 2283592; active means hit-call score of the fitted dose curve at least 0.9, where 1 is the maximum). In outline:
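Human colon HCT116 cells with an inducible p53 beta-lactamase reporter are exposed to test chemicals for 16 h at 37C. Reporter induction is read as the 460/530 nm emission ratio after CCF4-AM loading, normalized to DMSO.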

“And” between values parts separate entries of the source, which are not always exact repeats. Equal values may be shown once. Results filed as inconclusive are left out. A structure can be active in one record and inactive in another. The source made the active and inactive calls. How the source made its calls, unless noted: active means hit-call score of the fitted dose curve at least 0.9, where 1 is the maximum; inactive means score below 0.9.

For orientation: AC50 means the midpoint of the concentration-response curve, whichever way the signal moves.

Chain of Signal transducer and activator of transcription 3 (Homo sapiens) (P40763 whole entry, looked up): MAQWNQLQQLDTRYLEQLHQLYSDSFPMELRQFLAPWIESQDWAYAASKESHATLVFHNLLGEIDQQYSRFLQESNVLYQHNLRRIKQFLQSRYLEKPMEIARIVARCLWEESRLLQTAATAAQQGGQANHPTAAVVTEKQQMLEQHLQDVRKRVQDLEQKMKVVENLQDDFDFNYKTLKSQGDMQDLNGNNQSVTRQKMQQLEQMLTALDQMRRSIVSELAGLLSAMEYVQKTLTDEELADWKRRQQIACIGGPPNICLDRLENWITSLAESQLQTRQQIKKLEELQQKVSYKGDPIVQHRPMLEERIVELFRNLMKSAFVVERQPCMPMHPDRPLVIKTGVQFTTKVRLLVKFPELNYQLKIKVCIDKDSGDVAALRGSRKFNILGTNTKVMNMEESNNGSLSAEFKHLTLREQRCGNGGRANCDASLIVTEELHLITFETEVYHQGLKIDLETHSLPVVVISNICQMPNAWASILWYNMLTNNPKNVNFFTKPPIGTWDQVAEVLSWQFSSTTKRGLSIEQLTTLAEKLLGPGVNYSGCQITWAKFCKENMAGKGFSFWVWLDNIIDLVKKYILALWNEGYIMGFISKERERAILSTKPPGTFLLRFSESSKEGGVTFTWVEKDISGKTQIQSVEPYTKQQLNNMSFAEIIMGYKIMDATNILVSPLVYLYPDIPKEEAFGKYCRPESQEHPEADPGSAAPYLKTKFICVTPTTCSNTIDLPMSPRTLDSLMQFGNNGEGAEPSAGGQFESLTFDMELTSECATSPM
Chain of Cellular tumor antigen p53 (Homo sapiens) (P04637 whole entry, looked up): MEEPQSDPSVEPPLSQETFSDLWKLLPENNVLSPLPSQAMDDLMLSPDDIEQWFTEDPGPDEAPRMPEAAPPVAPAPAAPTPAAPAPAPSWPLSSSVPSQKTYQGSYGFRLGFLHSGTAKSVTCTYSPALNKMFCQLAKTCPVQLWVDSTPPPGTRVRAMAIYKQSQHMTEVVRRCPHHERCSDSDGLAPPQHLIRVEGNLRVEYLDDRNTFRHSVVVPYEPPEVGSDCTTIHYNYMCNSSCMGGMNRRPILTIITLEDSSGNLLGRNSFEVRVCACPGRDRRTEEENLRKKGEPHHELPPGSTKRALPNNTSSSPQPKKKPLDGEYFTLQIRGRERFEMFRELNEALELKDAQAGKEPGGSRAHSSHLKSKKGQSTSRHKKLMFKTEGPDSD
Chain of Nuclear factor erythroid 2-related factor 2 (Homo sapiens) (Q16236 whole entry, looked up): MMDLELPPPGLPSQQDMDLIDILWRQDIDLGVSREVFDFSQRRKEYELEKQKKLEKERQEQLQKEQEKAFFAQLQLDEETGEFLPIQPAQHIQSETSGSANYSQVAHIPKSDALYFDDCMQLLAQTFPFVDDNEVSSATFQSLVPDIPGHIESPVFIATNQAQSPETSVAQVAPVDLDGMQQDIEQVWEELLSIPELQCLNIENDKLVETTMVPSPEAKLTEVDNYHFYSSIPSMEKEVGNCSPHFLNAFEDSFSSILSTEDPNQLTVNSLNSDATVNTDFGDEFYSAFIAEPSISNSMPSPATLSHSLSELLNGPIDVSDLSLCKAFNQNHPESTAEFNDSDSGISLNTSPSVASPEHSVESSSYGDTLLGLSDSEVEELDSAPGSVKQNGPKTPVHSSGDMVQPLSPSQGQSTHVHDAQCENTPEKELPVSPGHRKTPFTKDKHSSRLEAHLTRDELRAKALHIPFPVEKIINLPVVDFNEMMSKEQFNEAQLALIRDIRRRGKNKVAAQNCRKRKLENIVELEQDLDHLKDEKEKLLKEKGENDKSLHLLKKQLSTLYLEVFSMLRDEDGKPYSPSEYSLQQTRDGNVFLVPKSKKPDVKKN

With `Oc1ccc(C(c2ccc(O)cc2)(C(F)(F)F)C(F)(F)F)cc1`, the AC50 is 78.9 µM (active) in assay [1]; 88.4 µM (active) in assay [6]; 82.4 µM (active) in assay [7]; 76.5 µM (active) in assay [8]; 87.5 µM (active) in assay [11]; 74.5 µM (active) in assay [12]. Moreover, the concentration at half-maximal activity (AC50) in assay [13] is 77.7 µM (active); in assay [14], 77 µM (active); in assay [15], 60.9 µM (active) and 100 µM (active); in [16], 65.1 µM (active); in assay [17] it was 63 µM (active). Further, the outcome in assay [2] is “inactive”; in assay [3], “inactive”; in assay [4], “inactive”; in assay [5] it was “inactive”; with TIMP1, TIMP1 (gene 7076), “inactive”; in assay [9] it was “inactive”. Further, the compound was called inactive in assay [10], in assay [15], in [16] and in assay [17].

In the case of `N#Cc1ccc(N(CC(N)=O)CC(F)(F)F)cc1C(F)(F)F`, the call in [1], in assay [2], in assay [3], in assay [4], in [5] and in [6] was inactive. Moreover, the outcome in assay [7] is “inactive”; in [8], “inactive”; with TIMP1, TIMP1 (gene 7076), “inactive”; in [9], “inactive”; in assay [12] it was “inactive”; in [13], “inactive”. Also, the compound was classed as inactive in assay [14] and in [16]. For the same compound, the half-maximal activity concentration (AC50) in [10] was 0.103 µM (active); in assay [11], 22.6 µM (active).

With `CCC(C)(c1ccc(O)cc1)c1ccc(O)cc1`, the compound was classed as inactive in [1], in assay [2], in [3], in [4], in [5] and in assay [6]. For the same compound, the outcome is “inactive” in assay [7]; “inactive” in assay [8]; “inactive” in the assay with TIMP1, TIMP1 (gene 7076); “inactive” in assay [9]; “inactive” in assay [11]; “inactive” in assay [12]. In addition, the call in assay [13], in [14], in [15] and in [16] was inactive. The concentration at half-maximal activity (AC50) in [10] was 87.3 µM (active); in [17] it was 87.1 µM (active) and 71 µM (active).

Source of the values: PubChem BioAssay (EPA / NIEHS).
